Compound activity deposited in PubChem by several laboratories.
LGR2 inh: inhibitors of bursicon-induced LGR2 CRE-luciferase signal, primary screen, cell-based, HEK293, CRE-luciferase reporter, bursicon stimulation; 380,000 compounds, 0.35% hits; inhibition, % at 9.99 µM; bursicon-stimulated, 4 h;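 active = drop in luminescence signal, shown as inhibition above about 50% in the replicate tests, limit read from the data, passing the limit was not always enough; inconclusive = probably only some replicates passing the limit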;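 note: agonist challenge used bursicon conditioned medium at about half maximal strength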
EBV LMP1 NFkB: EBV LMP1-driven NF-kappaB luciferase reporter inhibitors, primary screen, cell-based, luminescence, single point; inhibition, % at 12.5 µM; LMP1-induced NF-kappaB luciferase reporter cells; 350,000 compounds, 0.69% hits; in the data active = inhibition above about 41%; inconclusive = no clear call, values can overlap the other calls
TRPM1 prom inh: inhibitors of MITF-dependent TRPM1 promoter reporter, primary screen, cell-based, SK-MEL-5, single point, luciferase; SK-MEL-5 TRPM1 promoter luciferase, 24 h; inhibition, % at 12.5 µM; 330,000 compounds, 0.83% hits; AID 488899, 2010;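 active = mean inhibition across replicates of 60% or more, whatever share of single replicates reaches that level; inconclusive = some that reach 60%, reason not given; inactive = mean inhibition across replicates below 60%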
MITF TRPM1 HTS: activators of MITF-driven TRPM1 promoter reporter, primary screen, cell-based, SK-MEL-5, luciferase, single point; SK-MEL-5 TRPM1-promoter luciferase, 24 h; % of positive control, neutral wells = 0; activation, % at 12.5 µM; 300,000 compounds, 0.75% hits;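 active = mean activation of at least 80% with every replicate also reaching 80%; inconclusive = mean reaches 80% but some replicate falls short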
TROY signal inh: inhibitors of TROY-driven NF-kB signaling, primary screen, Q293 LMP1-TROYcd cells, NF-kB luciferase, uHTS. Q293 LMP1-TROYcd NF-kB luciferase reporter, 4 h. inhibition, % at 10 µM. 360,000 compounds, 0.98% hits. AID 1347056, 2019;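 active = compounds whose plate-normalised and pattern-corrected inhibition of the luciferase reporter signal at the single screening dose is 50% or more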
TWEAK-Fn14 inh: inhibitors of TWEAK-Fn14 signaling, primary screen, luciferase reporter cells, uHTS; inhibition, % at 10 µM; TWEAK-stimulated Fn14 reporter cells, luciferase luminescence, 8 h; 360,000 compounds, 2% hits; AID 1159606, 2016; in the data active = inhibition above about 50%
Hits are given with their value; 0 = inactive; ? = inconclusive; - = no result given. Shown are actives, neighbours in structure and some others; about 3% of the full set was active somewhere.

SMILES	LGR2 inh	EBV LMP1 NFkB	TRPM1 prom inh	MITF TRPM1 HTS	TROY signal inh	TWEAK-Fn14 inh
COc1ccc(CCNC(=O)c2ccc(Cl)c(S(=O)(=O)N3CCCCCC3)c2)cc1	0	0	0	0	0	60
CCCC(=O)Nc1ccc2c(c1)C(=O)N(C)[C@H]1CC[C@H](CC(=O)Nc3cccc(F)c3)O[C@@H]1CO2	0	-	-	-	-	-
Cc1ccc(OCC(=O)c2cc(C)n(-c3ccccc3)c2C)c([N+](=O)[O-])n1	0	66	0	0	59	85
O=C(C[C@@H]1CC[C@H](NC(=O)C2CC2)[C@@H](CO)O1)NCc1ccccc1Cl	0	-	-	-	-	-
Cc1ccc(CC(=O)Nc2ccc(Cl)cn2)cc1	0	0	0	-	0	0
COc1ccccc1-c1cn(CC[C@H]2CC[C@H](NC(=O)c3ccccc3F)[C@H](CO)O2)nn1	0	-	-	-	-	-
CNc1nc2cc([N+](=O)[O-])c([N+](=O)[O-])cc2nc1NC	0	0	0	0	0	50.7
CC(=O)NC[C@@H]1[C@@H](c2ccc(C3=CCCC3)cc2)[C@@H](CO)N1C(=O)CN(C)C	0	-	-	-	-	-
CCC(CO)Nc1ncnc2c1cnn2-c1ccc(Cl)cc1 (stereo unspecified)	0	0	0	0	73	68
Nc1nc(F)nc2c1ncn2[C@@H]1O[C@H](CO)[C@@H](O)[C@H]1O	75.3	91.1	92.8	0	50.6	87.4
Cc1noc(C)c1NC(=O)Nc1cccc2c1O[C@@H](CN(C)C(=O)NC1CCCCC1)[C@@H](C)CN([C@H](C)CO)C2=O	0	-	-	-	-	-
NC(=O)C1CCN(C2=C(NS(=O)(=O)c3ccccc3)C(=O)c3ccccc3C2=O)CC1	0	0	0	0	0	0
CCNC(=O)Nc1ccc2c(c1)C(=O)N(C)[C@H]1CC[C@@H](CC(=O)NCc3cccc(F)c3)O[C@@H]1CO2	0	-	-	-	-	-
COc1ccc(OC)c(/C=C/C(=O)N2C(=O)c3cccc(N)c3C2=O)c1	0	0	0	0	0	100
Cc1ccc2c(c1)N(CCCC(=O)NCCCN1CCCCC1)C(=O)CO2	0	0	-	-	0	64
CC(=O)N1[C@@H]2Cn3c(ccc(-c4ccccc4)c3=O)[C@H]1[C@@H](C(=O)NCCCN1CCOCC1)[C@@H]2CO	0	-	-	-	-	-
CO[C@H]1CN(C)C(=O)c2cc(NC(=O)C3CC3)ccc2OC[C@H](C)N(Cc2nccs2)C[C@H]1C	0	-	-	-	-	-
C[C@@H]1CN([C@@H](C)CO)C(=O)c2cc(NS(=O)(=O)c3cccs3)ccc2O[C@@H]1CN(C)C(=O)Nc1ccc2c(c1)OCO2	0	-	-	-	-	-
COCC(=O)N1[C@@H](CO)[C@H](c2ccc(-c3ccccc3)cc2)C12CN(C(C)=O)C2	0	-	-	-	-	-
O=[N+]([O-])c1cccc(/C=N/Nc2cc(Cl)nc(-c3ccccc3)n2)c1	-	0	0	0	0	0
Cc1ccc(NC(=O)CN2C(=O)NC(Cc3ccccc3)C2=O)cc1 (stereo unspecified)	-	0	0	0	0	0
C[C@@H]1CN([C@H](C)CO)C(=O)Cc2cc(N(C)C)ccc2O[C@H]1CN(C)S(=O)(=O)c1ccccc1	0	-	-	-	-	-
O=C(/C=C\Nc1ccccn1)c1ccccc1	-	0	0	-	0	76
C[C@H]1CN([C@@H](C)CO)C(=O)c2cc(NC(=O)CCCCCC(=O)Nc3ccccc3N)ccc2O[C@@H]1CN(C)S(=O)(=O)c1ccc(F)cc1	0	-	-	-	-	-
Cc1ccc(NC(=S)NC(=O)c2ccc(Br)o2)c(C)c1	0	0	0	88	0	0
SMILES	LGR2 inh	EBV LMP1 NFkB	TRPM1 prom inh	MITF TRPM1 HTS	TROY signal inh	TWEAK-Fn14 inh
COC(=O)c1ccccc1NC(=O)c1ccc2nccnc2c1	0	0	0	0	0	0
C[C@@H]1CN([C@@H](C)CO)C(=O)Cc2cc(NC(=O)Nc3ccccc3)ccc2O[C@H]1CN(C)C(=O)Nc1ccc(C(F)(F)F)cc1	0	-	-	-	-	-
CCCc1nc2ccccc2c(C(=O)OCC(=O)Nc2cccc(S(=O)(=O)N3CCOCC3)c2)c1CC	-	0	0	-	0	61
CC(OC(=O)c1ccccc1Oc1ccccc1)C(=O)NC1CC1 (stereo unspecified)	0	0	0	0	59	0
CCCNC(=O)c1cc2c(c(-c3cccc(-c4cccc(OC)c4)c3)n1)[C@H](CCO)N([S@@](=O)C(C)(C)C)C2	0	-	-	-	-	-
O=C(COc1ccc(Cl)cc1Cl)NC(=S)N1CCCc2ccccc21	0	0	0	0	0	57.8
CN(C)c1ccc(/C=N/NC(=O)c2ccccn2)cc1	-	0	0	-	0	0
O=C(c1cc(-c2ccc(Cl)cc2Cl)on1)N1CCCC1	75	0	0	0	0	70
COc1ccc(-c2coc3cc(O)cc(O)c3c2=O)cc1	0	0	0	97	0	0
O=C(CN1CCCC1)Nc1ccc(-c2nc3cc(NC(=O)CN4CCCC4)ccc3o2)cc1	-	0	0	0	52.8	0
Cc1noc(C)c1NC(=O)N(C)C[C@H]1Oc2ccc(NC(=O)NC3CCCCC3)cc2CC(=O)N([C@H](C)CO)C[C@@H]1C	0	-	-	-	-	-
COc1ccc2c3c(n(C)c2c1)[C@@H](CO)N(C(=O)C1CCOCC1)CC31CCN(Cc2cccc(F)c2)CC1	0	-	-	-	-	-
COc1c(Cl)cc(Cl)cc1/C=C/C(=O)c1ccc(NC(=O)c2cccs2)cc1	0	0	68	0	0	79
O=C(C[C@@H]1CC[C@H]2[C@@H](COC[C@@H](O)CN2C(=O)Nc2ccccc2)O1)NCCCN1CCOCC1	0	-	-	-	-	-
CC(=O)Nc1cc(Cl)c(N=Cc2ccc(O)cc2O)cc1Cl	-	0	0	0	0	77
O=S(=O)(Nc1ccc2c(c1)OCCO2)c1ccc(F)c(F)c1	0	0	0	0	0	0
CCn1c(C)cc(C(=O)COC(=O)c2ccccc2[N+](=O)[O-])c1C	-	87	97	0	90	105
Clc1ccc(-n2ncc3c(NCC4CCCO4)ncnc32)cc1 (stereo unspecified)	0	0	0	0	0	60
COc1ccc(C2c3ccc4ccccc4c3Oc3ncn(CCN(C)C)c(=N)c32)cc1 (stereo unspecified)	0	0	95	0	0	0
Nc1c(C(=O)Nc2ccc3c(c2)OCCO3)nnn1Cc1cccc(F)c1	0	0	0	115	0	0
CCN1CCN(CCNC(=O)c2ccc(/C=C3\Sc4ccccc4N(Cc4ccccc4F)C3=O)cc2)CC1	0	0	0	0	65.0	0
COc1cc(CCNC2=CC(=O)c3ncccc3C2=O)ccc1O	0	0	113	-	0	0
COc1ccc(C[C@H]2CCc3cnnn3COC[C@H](Cc3ccccc3)NC2=O)cc1	0	-	-	-	-	-
O=C(C[C@H]1C[C@H]2c3cc(NC(=O)c4ccc5c(c4)OCO5)ccc3O[C@H]2[C@@H](CO)O1)NCc1ccc(Oc2ccccc2)cc1	0	-	-	-	-	-
Cc1c(N=C2C=C(Br)C(=O)C(Br)=C2)c(=O)n(-c2ccccc2)n1C	0	0	0	0	0	0
CC(=O)c1sc(NC(=O)c2ccco2)nc1-c1ccccc1	-	0	0	0	0	0
c1ccc(-n2ncc3c(N4CCCCC4)ncnc32)cc1	60.9	40.5	0	0	71.4	95.1
Nc1nc(=S)c2[nH]c(=S)[nH]c2[nH]1	0	0	0	0	0	0
